DPM-DC inhibit: S. pneumoniae DPM-DC inhibitors, primary screen, biochemical, PK/LDH-coupled NADH fluorescence; calls only at 10 µM; 65,000 compounds, 0.49% hits; purified DPM-DC;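 active = the 320 compounds with the highest percent inhibition in the single-dose primary screen, excluding strongly autofluorescent ones, cut at about 32% in these data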;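 also: kinetic rate of NADH fluorescence loss reporting ADP formed by the decarboxylase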
PMK inhibit: S. pneumoniae PMK inhibitors, primary screen, biochemical, mevalonate pathway, pilot trial included. 65,000 compounds, 0.49% hits. AID 539, 2006. phosphomevalonate kinase (Streptococcus pneumoniae D39). purified PMK, PK/LDH-coupled NADH absorbance 340 nm. inhibition, % at 10 µM;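 active = top-ranked compounds by inhibition in the single 10 µM screen, taking a fixed number of the strongest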;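 also: 0% = full reaction with DMSO carrier and 100% = background rate without enzyme reaction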
Fluor 339 460: intrinsic fluorescence of library compounds, ex339/em460 – biochemical, MLSMR library, data from DPM-DC assay, artefact control, profiling panel; 65,000 compounds, 5.5% hits; fluorescence fold increase at 10 µM; compound autofluorescence, ex339/em460 nm, NADH buffer; active compounds read high; 1 = no-compound wells, NADH background; AID 709, 2007;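 active = at 10 µM, mean starting fluorescence two-fold or more over control wells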;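 also: signal is the first read of a kinetic run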
Abs 340nm: compound light absorbance at 340 nm, profiling panel, artefact control, biochemical, MLSMR library, data from PS, PMK, MK assays; compound absorbance at 340 nm, fold over control; fold change at 10 µM; 65,000 tested, under 10 active; AID 708, 2007;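 active = at 10 µM dose, initial 340 nm absorbance at least 2 fold that of control wells; inactive = change under 2 fold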;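 also: initial absorbance extrapolated from kinetic A340 decline of NADH oxidation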
Spn MK inh: S. pneumoniae MK inhibitors, primary screen, biochemical, PK/LDH-coupled NADH absorbance; 65,000 compounds, 0.48% hits; AID 555, 2006; purified MK, PK/LDH-coupled NADH absorbance 340 nm; inhibition, % at 10 µM;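 active = ranked among the strongest by inhibition in the single 10 µM screen, a fixed top-ranked set picked for dose follow-up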
NADH enzymes: inhibitors of PK/LDH coupling enzymes, profiling panel, artefact control, biochemical, MLSMR library | coupled PK/LDH NADH assays, four targets | 65,000 compounds, 0.02% hits | IC50, µM (series often up to 10 µM), for the others: at the highest dose inhibition;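 active = single-dose screening hits from any of four coupled enzyme assays that gave an IC50 when retested across doses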;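 also: the DPM-DC format reads NADH fluorescence rather than 340 nm absorbance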
Starred values were filed as active, the others as inactive; i = inactive; · = no result shown; + = active, no number. An excerpt weighted towards active compounds, which were near 6.8% of everything screened.

SMILES	DPM-DC inhibit	PMK inhibit	Fluor 339 460	Abs 340nm	Spn MK inh	NADH enzymes
Cc1cc(C)c2[nH]c(=O)c(C(c3nnnn3C(C)(C)C)N3CCN(C(=O)c4ccco4)CC3)cc2c1 (configuration not stated)	i	1.0	2.41*	1.06	15.0	15.0%
O=C(Nc1ccc(N2CCOCC2)cc1)c1ccc2nc(-c3ccco3)c(-c3ccco3)nc2c1	i	5.0	1.04	1.05	10.0	6.0%
Cc1ccc(NC(=O)N(CCCN2CCOCC2)Cc2cc3cc4c(cc3[nH]c2=O)OCO4)cc1	+	15.0	2.93*	1.09	15.0	21.0%
Cc1c(C(=O)NC2CC2)oc2ccc(S(=O)(=O)N3CCCCCC3)cc12	+	12.0	1.04	1	1.0	5.0%
CCOc1cc(C(=O)N(C)c2ccccc2)cc(OCC)c1OCC	i	0.0	1.02	1.06	5.0	2.0%
Cn1nc(CC(=O)Nc2ccc3c(c2)CCC3)c2ccccc2c1=O	i	7.0	1.09	1	4.0	4.0%
O=C(CN1C2=NCCN2c2ccccc21)C12CC3CC(CC(C3)C1)C2	i	5.0	1.07	1.03	7.0	4.0%
CC(C)NC(=O)Cn1cc(C#N)c2cc(Br)ccc21	i	0.0	1.05	1.03	8.0	3.0%
O=C(c1ccco1)N1CCN(C(=O)c2cc(-c3ccncc3)nc3ccc(Br)cc23)CC1	i	5.0	1.05	1.07	4.0	4.0%
CC(NC(=O)C(CC(=O)OC(C)(C)C)NC(=O)OC(C)(C)C)C(N)=O (configuration not stated)	i	13.0	1.07	1.01	8.0	7.0%
CCOC(=O)C1=C(C)NC2=C(C(=O)CCC2)C1c1cccnc1 (configuration not stated)	·	8.0	2.08*	1.09	11.0	10.0%
CCOC(=O)c1c(C)nc2c(C#N)cnn2c1C	i	2.0	2.35*	1.02	11.0	13.0%
CN(Cc1ccccc1)c1nc2c(c(=O)[nH]c(=O)n2C)n1C	i	12.0	1.02	1	10.0	7.0%
CCCn1nc(-c2ccccc2)c2nc3ccccc3nc21	i	8.0	2.39*	1.05	3.0	4.0%
Clc1ccc(C(c2nnnn2C2CCCC2)N2CCSCC2)cc1 (configuration not stated)	i	3.0	1.1	1.04	6.0	3.0%
COc1ccc(C2(O)CC3CCC(C2)N3c2nc(C)cc(C)c2C#N)cc1 (configuration not stated)	i	6.0	2.8*	0.99	2.0	3.0%
Cc1cc(=O)[nH]c(SCc2nc3ncccn3c2Br)n1	·	0.0	2.47*	1.03	6.0	4.0%
O=C(NCC1CCCO1)c1cc(-c2ccco2)nc2ccccc12 (configuration not stated)	·	9.0	4.95*	1.17	8.0	9.0%
CCCCC1CC1C(=O)Nc1ccc(OC)c(OC)c1 (configuration not stated)	i	2.0	1.03	1.02	2.0	1.0%
N#Cc1nc(COc2cccc(Cl)c2)oc1N1CCCC1	i	0.0	1.08	1.04	4.0	1.0%
CCn1cc(C(=O)O)c(=O)c2cc(F)c(N3CCN(C(=O)Nc4ccccc4)CC3)cc21	i	0.0	1.73	1.04	0.0	4.0%
COC(=O)c1c(N)n(-c2cc(OC)cc(OC)c2)c2nc3ccccc3nc12	·	9.0	3.42*	1	2.0	3.0%
Cc1ccc(-c2nc(C#N)c(N3CCCCC3)o2)cc1	·	1.0	2.22*	1.05	0.0	1.0%
O=C1CCNc2cc3ccccc3cc21	·	0.0	2.02*	1.01	9.0	3.0%
Cc1cc(N2CCCCCC2)nc(-c2ccccc2O)n1	·	1.0	3.79*	1.05	7.0	4.0%
SMILES	DPM-DC inhibit	PMK inhibit	Fluor 339 460	Abs 340nm	Spn MK inh	NADH enzymes
CCOc1cc(C2Nc3ccccc3C(=O)N2c2ccccc2)ccc1O (configuration not stated)	·	1.0	3.59*	1.05	11.0	6.0%
Cc1ccccc1-c1nc(CN2CCCC(C(=O)NCc3cccnc3)C2)c(C)o1 (configuration not stated)	i	16.0	1.05	0.99	2.0	6.0%
COc1ccc2c3c(c(=O)oc2c1OCC(N)=O)CCCC3	·	0.0	2.47*	1.02	10.0	2.0%
CCn1c(=O)c2cc(C(=O)N3CCN(C(=O)c4ccco4)CC3)sc2c2ccccc21	·	6.0	2.12*	1.14	0.0	3.0%
O=C(CCSc1nc(-c2ccco2)cc(C(F)(F)F)n1)N1CCN(c2ccccc2)CC1	i	3.0	1.14	1.1	0.0	1.0%
Cn1c(C(=O)N2CCCc3ccccc32)cc2c(=O)n3ccccc3nc21	i	16.0	2.62*	1.07	14.0	15.0%
COCc1cc(C)n(CC(=O)Nc2ccccc2C(=O)OC)c(=O)c1C#N	i	11.0	2.81*	1.05	4.0	12.0%
CCn1cc(C(=O)NCc2ccccn2)c(=O)c2cc(F)c(N3CCN(C)CC3)cc21	i	1.0	1.95	1.06	3.0	5.0%

Source: PubChem BioAssay (SRMLSC)
